Experimental data: the supplement of paper PMC11417369
The full ranking holds about 25,000 sequences; the median of “ln(normalized median fluorescence intensity)” is about 7.1, and the highest 2% start at about 10. For the sample, the highest values were picked, then their nearest neighbours and some sequences at random.

System: PfSIP2 AP2 domain 1 (GST-tagged)
Test: gcPBM binding intensity (ln(normalized median fluorescence intensity)); higher = stronger DNA binding
How it was run: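 Using an Agilent 4 × 180k array, primer-extended double-stranded 36-bp intergenic genomic probes and negative controls were exposed for 1 h to GST-fused P. falciparum DNA-binding domains expressed in E. coli. Binding was carried out in 1× PBS with 1% milk, 0.2 mg/ml BSA, 0.5% salmon testes DNA and 0.03% Triton X-100, and protein was detected with Alexa488 anti-GST antibody and a 488 nm scan. Binding intensity is the highest Masliner-normalised natural-log median intensity across replicate spots of either probe orientation.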

| Sequence | gcPBM binding intensity (ln) |
| --- | --- |
| ATTTATTTTATATGTTGTACAAACATTTTAAAACAT [XGTACX_site6919] | 6.95 |
| AAGATAAATTATTATAAATCAATTGTGCCAACAATA [CACACA_negctrl_site144] | 6.69 |
| TTTTAAATTTTTTAAAGTACACGTCGAAAAGGTATA [XGTACX_site76] | 7.93 |
| TGAAATTTTATTAATGTGCACATATATTTATTGTTC | 8.56 |
| TACACATTATGTATCATACACACAAATAAATATATA [CACACA_site608] | 7.1 |
| AGGTCTGTTTTATATTGTACATAAAAAGTGCACATG [XGTACX_site4529] | 11.4 |
| AGAAAGGTGGTATTAAAAGAATAACCTATGAATAAA [GTGCAC_negctrl_site325] | 6.79 |
| TATATAATAAGATATGCATGCACATGTAAAATGAAT [TGCATGCA_site499] | 8.94 |
| TATAAATACATACGTACACACAAATATTAAAATATA [CACACA_site5129] | 7.35 |
| TGATCAAATAAGTTTGCATGTCAACAATGCATATAT [TGCATGCA_site1025] | 7.19 |
| CACGCGCACCAACACACACACACACCCATATATATA [CACACA_site2204] | 10.6 |
| ATTATCAATATGAAGGTGCATTTAAATAATATTTAC | 10.7 |
| TATAAAAAAAATTGCACACATATTATACAGGACGAC [CACACA_site701] | 7.96 |
| TTTTGTTTTTTCAATGTGCACTTAGGATGTTTTTAT [GTGCAC_site9565] | 10.6 |
| AAATAATATATTCTATATAATAAATTATAAATATAA [GTGCAC_negctrl_site558] | 6.58 |
| TATTATATATTAAATGCATGTAAAAATAATATTAAA [TGCATGCA_site643] | 7.02 |
| ATGGTTATATTTGAAGTGCAAAAAAAAATATATGTA | 8.55 |
| ATATATATATAGTGCACACATATAAAATATATATAA [CACACA_site2745] | 10.3 |
| ACGGAAAAAGAAAAGGTGCATATGGACACAATATAT | 11.3 |
| AAAAAATTATAAAAGTGTACATATATATATATATAT [XGTACX_site154] | 9.3 |
| TGTGCACGTTCTGTGACACACATTTAAATGTGCTTA [CACACA_site176] | 10.7 |
| TAGGGATTATACCACACACACATACACATAAATATA [CACACA_site3178] | 7.08 |

| Sequence | gcPBM binding intensity (ln) |
| --- | --- |
| ATATATTTTTGTAGTGTGCACGTTTATATGGTGAAA | 10.3 |
| AATATTTTTTTTTAAACATGCATATTTGCATTACCC [TGCATGCA_site437] | 6.99 |
| ATTTTTTTGGTAATTTGTACATAATATATACATAAT [XGTACX_site3742] | 7.21 |
| GCCGCACCCAGATACGCACACAAGAAAAAAATATTC [CACACA_site3456] | 11.1 |
| AATATTTGCCTATGTTGTACTGACATTTTTTTAAGT [XGTACX_site6836] | 7.06 |
| AGAATTAAAATAAAGGTGCATTTTTTTGTTTCATGT | 11 |
| TGTCTTGTAAATTATTGTACTATTTAAAGTATACAA [XGTACX_site7864] | 7.21 |
| TATATATATAAAAGTTGTACAGTGTTTTATATAGTT [XGTACX_site7085] | 8.13 |
| TTTTTAATTTTATATACACACATAAAATATATGAAG [CACACA_site3145] | 7.01 |
| TATACGTAATAATATGCACACAAATAAACTTTATAA [CACACA_site9166] | 8.88 |
| TATTTATGCACGCGTGCACACACATATGAAAAAAGG [CACACA_site9090] | 10.4 |
| ATTTAAGTAGTACATACACACACATATACAAAAAGA [CACACA_site9317] | 7.39 |
| TAAATATAAAAATGCACACACACAAAAAAAAAAAAA [CACACA_site895] | 7.44 |
| TTGTTCTTATTTCATTTTTATATGATATTTCATTAT [CACACA_negctrl_site1619] | 7.17 |
| GTTATAAATGCATATACACACATACGTACATACATA [CACACA_site7655] | 7.4 |
| ATATATTATATTATATGTACTTAAAAAAGTGCAAAG [XGTACX_site318] | 8.67 |
| AAAATTAATATCTTGGTGCATTTTTTAATATTATTA [GTGCAC_site9638] | 10 |
| TTGCATTAATTTATGTGTACATATAAATTTTTATTT [XGTACX_site3060] | 7.41 |
| AGGTAGAAAAAAGACACACACATTAGATATTTATAT [CACACA_site6313] | 6.87 |
| AATTGAGAAGTGTGTTGTACATAATGGCACATACCT [XGTACX_site1370] | 7.22 |
| TTAATAGGTCGAAGTAGTACATAAAAATATATATAT [XGTACX_site5960] | 8.1 |
| TCATAAACATTATGCACACAAAAATAAAAAAAAATA [CACACA_site1115] | 7.52 |

| Sequence | gcPBM binding intensity (ln) |
| --- | --- |
| TTATCATATCATGGAAGTACAAATAAAATATATAAC [XGTACX_site1608] | 7.24 |
| GTGTAATATGAAATGTGTACACACGCACACACAAAA [XGTACX_site6180] | 7.6 |
| TACCAATGCATAACGGTGCAAAAAAATAAGGAATAA | 10.7 |
| TTATTTATGATATATACACACTAACATTATTTATCC [CACACA_site6720] | 6.95 |
| TTTTTTTTTTTTTTTGCATGTTGAAAATAAAATTAT [TGCATGCA_site86] | 6.92 |
| ATCATATTTTTATGTGTGCACTTTTTTTTTTTTTTT [GTGCAC_site9555] | 10.8 |
| AATATAATATAATGCACACATAAACAAAAAAAAAAT [CACACA_site1304] | 7.53 |
| AAAAAAAAAAAAAAAGTGCATTAATAAATTTTAATA | 9.57 |
| TAAAATATATAAAACTGTACATTTTAAAGGCACAAC [XGTACX_site8342] | 7.55 |
| GATGAGGACAAACACACACACATAAGTTGATACATA [CACACA_site3424] | 7.27 |
| ATATAATAACATAACACACACATGTATTTATAGGTG [CACACA_site359] | 6.97 |
| GGTATATATTCTATCACACATATTTCCATGAAAATA [CACACA_site4728] | 7.29 |
| ATGAACATTTATAAATGTACTCACATATATATATTT [XGTACX_site6692] | 7.02 |
| TTTTAAGGTGTGAAGGTGCAAAAAGGTAAATAGGAA | 10.8 |
| AGCATTTTTCATTTTGCACACATGTTTTATGTGTAT [CACACA_site3454] | 7.11 |
| TAGGTACATAAATTGGTGCAAAGTGTACATATATAT | 9.97 |
| CATTTTTTGCTTTCAACACACATACAATATAAATAA [CACACA_site7858] | 7.27 |
| ATATAAAAATACAGGTGTACATTTTTTCATATTTAT [XGTACX_site6959] | 7.18 |
| AAGTAGTGTTAATACTGTACTTATATTTTTTATTAT [XGTACX_site8264] | 6.92 |
| ATATGTAAATAAATATGTACTCATTTATTATTTTAT [XGTACX_site8748] | 7.06 |
| TGAATAAATATAAAAGGTACACATATAAATATATAT [XGTACX_site6349] | 7.11 |
| TTGATTACACTGAAGTGTACATATATATATATATAT [XGTACX_site3532] | 9.07 |
